Here are results for 86 sequences from the supplement of paper PMC12636033.

± gives the standard deviation of the averaged measurements. In all, about 33,000 sequences were measured (“E-score (rank enrichment, -0.5 to 0.5)”: median about -0.0028, highest 2% from about 0.23 on). Shown is part of a subset that was picked to be rich in the highest values.

For this assay, the system named is 2Sb-muMax20 (muMax20 with two 1,3-bis(methyl)benzene Cys staples, A13C/A17C and Q88C/A92C, C-terminal Lys). Put plainly: PBM 8-mer E-score (E-score (rank enrichment, -0.5 to 0.5)); higher = stronger preferential binding. The procedure:
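Protein binding microarray (universal PBM chip covering all 10-mers in fixed probe flanks) with chemically synthesized human Max(13-93) bHLH-LZ analogs (not full-length Max) bearing noncanonical residues (hArg, Tha, Aib, Nle at 65) and aromatic Cys staples. Read-out per 8-mer (and its reverse complement): E-score (rank-based enrichment, -0.5 to 0.5) and Z-score of median probe intensity.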
For the sequence CAGGAAAC, the “PBM 8-mer E-score” value was -0.0883 ± 0.035.

Regarding AATTGTAC, the “PBM 8-mer E-score” value was 0.2375 ± 0.0016.

As to ATGGGGTA, the “PBM 8-mer E-score” value was 0.249 ± 0.034.

For CAGACATG, the “PBM 8-mer E-score” value stood at -0.0511 ± 0.076.

Take ACCTAGTG: the “PBM 8-mer E-score” value is 0.109 ± 0.023.

In the case of GGTGGGGA, the “PBM 8-mer E-score” value is 0.302 ± 0.032.

With CCACCCCA, the “PBM 8-mer E-score” value stood at 0.275 ± 0.1.

As to GGGCGGGA, the “PBM 8-mer E-score” value came out at 0.3 ± 0.018.

On to ACCCACGA, for which the “PBM 8-mer E-score” value was 0.0473 ± 0.015.

Regarding ATTGCTAA, the “PBM 8-mer E-score” value was determined as -0.034 ± 0.043.

ACGTGTTC: the “PBM 8-mer E-score” value was 0.103 ± 0.017.

For AGTGATTA, the “PBM 8-mer E-score” value came out at 0.0652 ± 0.034.

On to GCCCACCA, for which the “PBM 8-mer E-score” value worked out at 0.12 ± 0.024.

On to ACGCGGCA, for which the “PBM 8-mer E-score” value is -0.1504 ± 0.0011.

For the sequence AAAAATAA, the “PBM 8-mer E-score” value is 0.0834 ± 0.061.

For the sequence AATATGAC, the “PBM 8-mer E-score” value was found to be 0.166 ± 0.012.

On to AGTAAGTC, for which the “PBM 8-mer E-score” value was 0.1006 ± 0.00054.

On to ACCCCTAA, for which the “PBM 8-mer E-score” value was 0.218 ± 0.037.

As for GACTTTCC, the “PBM 8-mer E-score” value is -0.0524 ± 0.043.

Consider ATTGATGC, for which the “PBM 8-mer E-score” value was 0.125 ± 0.018.

Take ACCCGCCT: the “PBM 8-mer E-score” value is 0.0215 ± 0.042.

In the case of AACGAGGA, the “PBM 8-mer E-score” value is 0.239 ± 0.015.

With GAGCAGCA, the “PBM 8-mer E-score” value was -0.143 ± 0.042.

As for GTTGATGA, the “PBM 8-mer E-score” value stood at 0.108 ± 0.0079.

CACCTATG: the “PBM 8-mer E-score” value was -0.067 ± 0.015.

With TCCACAGA, the “PBM 8-mer E-score” value was determined as -0.0264 ± 0.053.

Turning to AACCCTTC, the “PBM 8-mer E-score” value worked out at 0.11 ± 0.054.

Consider GCCCGCCC, for which the “PBM 8-mer E-score” value came to 0.108 ± 0.057.

With ACTTAAGA, the “PBM 8-mer E-score” value is 0.00227 ± 0.079.

As to CGCCCCAG, the “PBM 8-mer E-score” value was determined as 0.0881 ± 0.046.

For ATTCCTCC, the “PBM 8-mer E-score” value is 0.129 ± 0.052.

With GCAGCACC, the “PBM 8-mer E-score” value is -0.116 ± 0.057.

Turning to AATCCGCA, the “PBM 8-mer E-score” value was -0.0479 ± 0.02.

AACCACGA: the “PBM 8-mer E-score” value worked out at 0.068 ± 0.082.

As to ATACATTG, the “PBM 8-mer E-score” value was 0.17 ± 0.021.

On to ATTAACAC, for which the “PBM 8-mer E-score” value was 0.239 ± 0.026.

Turning to CTGGTCCC, the “PBM 8-mer E-score” value is -0.186 ± 0.015.

For AATTGGTG, the “PBM 8-mer E-score” value is 0.142 ± 0.023.

For the sequence AGGAAACA, the “PBM 8-mer E-score” value is 0.0889 ± 0.046.

Take AAACACGT: the “PBM 8-mer E-score” value stood at 0.238 ± 0.0029.

As to AGCGAGGA, the “PBM 8-mer E-score” value came out at -0.0458 ± 0.014.

As to TACTAATA, the “PBM 8-mer E-score” value is 0.112 ± 0.037.

For AGCCAACC, the “PBM 8-mer E-score” value worked out at 0.106 ± 0.0086.

Turning to GCCCCACC, the “PBM 8-mer E-score” value is 0.289 ± 0.051.

As for CCCGGCCG, the “PBM 8-mer E-score” value stood at -0.233 ± 0.084.

Consider GTGCTAAC, for which the “PBM 8-mer E-score” value was -0.0619 ± 0.0065.

With AATCACAT, the “PBM 8-mer E-score” value was 0.245 ± 0.025.

For AACTATTA, the “PBM 8-mer E-score” value turned out to be 0.252 ± 0.069.

AATAGTGT: the “PBM 8-mer E-score” value was 0.1565 ± 0.001.

Take AAGGGGCG: the “PBM 8-mer E-score” value was 0.0188 ± 0.025.

Take AGCGATCC: the “PBM 8-mer E-score” value came out at -0.145 ± 0.057.

Consider ACCCGCCC, for which the “PBM 8-mer E-score” value came to 0.274 ± 0.11.

In the case of ATGTTTAC, the “PBM 8-mer E-score” value turned out to be 0.195 ± 0.0024.

With GTTGTCCA, the “PBM 8-mer E-score” value worked out at 0.00715 ± 0.051.

Take GGTGGGAA: the “PBM 8-mer E-score” value is 0.0964 ± 0.019.

For the sequence CGGGGTAA, the “PBM 8-mer E-score” value was determined as 0.19 ± 0.055.

For CTACCCAA, the “PBM 8-mer E-score” value was 0.085 ± 0.019.

With AAACCCCA, the “PBM 8-mer E-score” value turned out to be 0.232 ± 0.033.

CTTCGTCC: the “PBM 8-mer E-score” value was -0.084 ± 0.06.

In the case of CACTAATA, the “PBM 8-mer E-score” value was 0.113 ± 0.031.

In the case of GCACGCAA, the “PBM 8-mer E-score” value was -0.108 ± 0.043.

Regarding CCCCGCCC, the “PBM 8-mer E-score” value worked out at 0.355 ± 0.037.

In the case of ACTTGTTA, the “PBM 8-mer E-score” value was 0.173 ± 0.0031.

AACAGTCC: the “PBM 8-mer E-score” value was -0.0613 ± 0.014.

On to CAACCGCG, for which the “PBM 8-mer E-score” value was 0.0452 ± 0.028.

Take ACAAACTA: the “PBM 8-mer E-score” value is 0.152 ± 0.048.

In the case of ATTAGGTG, the “PBM 8-mer E-score” value was 0.199 ± 0.0049.

Take ATCTACTG: the “PBM 8-mer E-score” value is -0.00445 ± 0.014.

For AGTTGGGG, the “PBM 8-mer E-score” value came to 0.235 ± 0.015.

Turning to GGCCGGCC, the “PBM 8-mer E-score” value is -0.285 ± 0.0086.

In the case of ATTATACA, the “PBM 8-mer E-score” value is 0.0477 ± 0.0088.

Regarding GCACCCCA, the “PBM 8-mer E-score” value came to 0.24 ± 0.031.

As for CATGGGGA, the “PBM 8-mer E-score” value stood at 0.172 ± 0.05.

As for CAGCTGAA, the “PBM 8-mer E-score” value was -0.0746 ± 0.0082.

For AAATACAC, the “PBM 8-mer E-score” value was 0.145 ± 0.033.

For AGCGTGCC, the “PBM 8-mer E-score” value was -0.0325 ± 0.041.

Consider ATAACACA, for which the “PBM 8-mer E-score” value was determined as 0.236 ± 0.023.

As for ATGTAATG, the “PBM 8-mer E-score” value was 0.155 ± 0.013.

On to ATCAGCCG, for which the “PBM 8-mer E-score” value was -0.223 ± 0.0056.

As to AACGCCGT, the “PBM 8-mer E-score” value is -0.116 ± 0.032.

On to CTATTTAA, for which the “PBM 8-mer E-score” value is -0.0132 ± 0.0071.

As for ACCTCGAC, the “PBM 8-mer E-score” value turned out to be -0.178 ± 0.084.

As to AGAAATGC, the “PBM 8-mer E-score” value was determined as 0.177 ± 0.015.

Consider AAACAGAT, for which the “PBM 8-mer E-score” value turned out to be -0.0777 ± 0.083.

In the case of AGCACGTC, the “PBM 8-mer E-score” value came out at -0.156 ± 0.042.

On to ACCTGCCC, for which the “PBM 8-mer E-score” value was -0.236 ± 0.049.
